Consider seven molecules from PubChem BioAssay (EPA / NIEHS).

Records with an inconclusive call do not appear. Active and inactive are the calls of the source. The calls were made as follows, unless noted: active = hit-call score of the fitted dose curve at least 0.9, where 1 is the maximum; inactive = score below 0.9.

The target of assay [1] is Retinoic acid receptor RXR-alpha (Homo sapiens) (UniProt P19793). As to the kind of experiment: ATG_RXRa_TRANS: Attagene TRANS-FACTORIAL HepG2 Assay for human Retinoid X Receptor alpha (RXRa) (AID 2283012; active = hit-call score of the fitted dose curve at least 0.9, where 1 is the maximum). The method, boiled down:
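Transient transfection of human HepG2 with multiple GAL4-UAS reporter constructs; 24 h compound exposure; total RNA isolated, reverse-transcribed, PCR-amplified, 6-FAM labelled, HpaI-cut, resolved by capillary electrophoresis. Positive-direction fit versus DMSO.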

For assay [2], the target named is human Retinoid X Receptor beta (RXRb), RXRB (gene 6257) (UniProt P28702). As to the kind of experiment: ATG_RXRb_TRANS: Attagene TRANS-FACTORIAL HepG2 Assay for human Retinoid X Receptor beta (RXRb) (AID 2283013; active = hit-call score of the fitted dose curve at least 0.9, where 1 is the maximum). The method, boiled down:
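Transfect HepG2 with GAL4-UAS multi-reporter constructs (chimeric NR-Gal4, TRANS format); dose compound 24 h; isolate RNA, RT-PCR, FAM primer extension, HpaI digest; quantify by capillary electrophoresis; positive direction vs DMSO.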

Read-out in assay [3]: E-selectin (Homo sapiens) (UniProt P16581)
The assay can be described thus: BSK_3C_Eselectin: BioMAP Diversity Plus: 3C Assay for Eselectin Biomarker Activity (AID 2283015).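 As to outcome: cell surface E-selectin protein quantified by ELISA 24 h after dosing.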 The following applies: primary human endothelial cells (HUVEC); actives raise or lower the signal. The procedure, abridged:
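Human vascular endothelium from umbilical vein is exposed to test chemicals for 24 h. E-selectin levels are read by ELISA and compared with DMSO controls.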

Read-out in assay [4]: Interleukin-1 alpha (IL1a), IL1A (gene 3552)
As to the kind of experiment: BSK_BE3C_IL1a: BioMAP Diversity Plus: BE3C Assay for Interleukin-1 alpha (IL1a) Biomarker Activity (AID 2283016). The following applies: primary human bronchial epithelial cells; actives raise or lower the signal. The procedure, abridged: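 BE3C primary human bronchial epithelium; cpd 24 h; IL-1a by ELISA; bidirectional fit vs DMSO; parallel SRB (0.1% SRB, 10% TCA fix, 560 nm) for cytotoxicity.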

Read-out in assay [5]: Monocyte Chemoattractant Protein-1 (MCP1), CCL2 (gene 6347)
As to the kind of experiment: BSK_3C_MCP1: BioMAP Diversity Plus: 3C Assay for Monocyte Chemoattractant Protein-1 (MCP1) Biomarker Activity (AID 2283017). The following applies: primary human endothelial cells (HUVEC); actives raise or lower the signal. The method, boiled down: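 Endothelial cells from human umbilical vein are dosed with chemical, cultured 24 h, then assayed for MCP-1 by ELISA; both increases and decreases are modelled against DMSO controls.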

Read-out in assay [6]: Human Leukocyte Antigen - DR isotype (HLADR), HLA-DRA (gene 3122)
As to the kind of experiment: BSK_3C_HLADR: BioMAP Diversity Plus: 3C Assay for Human Leukocyte Antigen - DR isotype (HLADR) Biomarker Activity (AID 2283019).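 As to outcome: ELISA of cell-surface HLA-DR on HUVEC 24 h after dosing.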 The following applies: primary human endothelial cells (HUVEC); actives raise or lower the signal. The procedure, abridged: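 Endothelial cells from human umbilical vein are treated with test chemical; after 24 h, HLA-DR levels are measured by ELISA. Data are fitted in both directions using DMSO as the baseline.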

Read-out in assay [7]: Monokine induced gamma interferon (MIG), CXCL9 (gene 4283)
As to the kind of experiment: BSK_3C_MIG: BioMAP Diversity Plus: 3C Assay for Monokine induced gamma interferon (MIG) Biomarker Activity (AID 2283021). The following applies: primary human endothelial cells (HUVEC); actives raise or lower the signal. The method, boiled down:
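Read-out is ELISA detection of MIG on human umbilical vein endothelial cells, taken 24 h after dosing. Gain or loss of signal was scored relative to DMSO controls using bidirectional curve fitting.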

The target of assay [8] is human Vitamin D Receptor (VDR), VDR (gene 7421) (UniProt P11473). The assay can be described thus: ATG_VDR_TRANS: Attagene TRANS-FACTORIAL HepG2 Assay for human Vitamin D Receptor (VDR) (AID 2283022; active = hit-call score of the fitted dose curve at least 0.9, where 1 is the maximum). The method, boiled down:
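Fluorescence of labelled reporter cDNA fragments, resolved by capillary electrophoresis, gives mRNA induction after 24 h treatment of HepG2 cells carrying transfected Gal4-fusion reporter units. Activity is fitted in the positive direction with DMSO as baseline.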

Assay [9] is described as follows: BSK_3C_SRB: Viability Assessment in the BioMAP Diversity Plus: 3C Assay (AID 2283023).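 Also: fitted both ways against DMSO so a hit may be signal rise or drop.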 The following applies: primary human endothelial cells (HUVEC). The method, boiled down:
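Cells were dosed with chemical, cultured 24 h, fixed with 10% TCA, stained with 0.1% SRB and read at 560 nm. Human umbilical vein endothelium was used; DMSO served as negative control and baseline.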

Read-out in assay [10]: Matrix Metallopeptidase 1 (MMP1), MMP1 (gene 4312)
The assay can be described thus: BSK_BE3C_MMP1: BioMAP Diversity Plus: BE3C Assay for Matrix Metallopeptidase 1 (MMP1) Biomarker Activity (AID 2283024). The following applies: primary human bronchial epithelial cells; actives raise or lower the signal. The procedure, abridged: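 Human bronchial epithelial cells (BE3C system) exposed to compound for 24 h; MMP1 then quantified by ELISA. Activity was fitted in both directions relative to DMSO.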

Read-out in assay [11]: Pselectin, SELP (gene 6403)
The assay can be described thus: BSK_4H_Pselectin: BioMAP Diversity Plus: 4H Assay for Pselectin Biomarker Activity (AID 2283026). The following applies: primary human endothelial cells (HUVEC); actives raise or lower the signal. The procedure, abridged: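 ELISA read-out of P-selectin on human umbilical vein endothelium after 24 h of dosing. Values derive from bidirectional fitting relative to DMSO. Parallel SRB protein staining flagged overt cytotoxicity.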

Assay [12] is described as follows: BSK_4H_SRB: Viability Assessment in the BioMAP Diversity Plus: 4H Assay (AID 2283027).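 Also: cells exposed to compound for 24 h before staining.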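 As to AC50: curves fitted both ways versus DMSO so AC50 may be loss or gain.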 The following applies: primary human endothelial cells (HUVEC). The procedure, abridged: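 Human umbilical vein endothelial cells were dosed with chemical and, after 24 h, fixed with 10% TCA, stained with 0.1% sulforhodamine B, and read at 560 nm to give total protein as a cytotoxicity measure. Bidirectional fitting relative to DMSO control.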

Assay [13] in a line: BSK_BE3C_SRB: Viability Assessment in the BioMAP Diversity Plus: BE3C Assay (AID 2283028). The following applies: primary human bronchial epithelial cells. The method, boiled down:
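Overt cytotoxicity was assessed as total protein in confluent human primary bronchial epithelial cultures 24 h after chemical addition, using 0.1% sulforhodamine B staining read at 560 nm.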

Read-out in assay [14]: Thrombomodulin, THBD (gene 7056)
The assay can be described thus: BSK_3C_Thrombomodulin: BioMAP Diversity Plus: 3C Assay for Thrombomodulin Biomarker Activity (AID 2283029). The following applies: primary human endothelial cells (HUVEC); actives raise or lower the signal. The method, boiled down: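 Read-out is ELISA of thrombomodulin on human umbilical vein endothelium 24 h after chemical dosing. Gain or loss of signal is scored relative to DMSO. Overt cytotoxicity is checked in parallel cultures by sulforhodamine B staining.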

Read-out in assay [15]: Urokinase-type plasminogen activator receptor (uPAR), PLAUR (gene 5329)
As to the kind of experiment: BSK_4H_uPAR: BioMAP Diversity Plus: 4H Assay for Urokinase-type plasminogen activator receptor (uPAR) Biomarker Activity (AID 2283030). The following applies: primary human endothelial cells (HUVEC); actives raise or lower the signal. The method, boiled down:
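Chemicals are dosed onto human vascular endothelial primary cells (umbilical vein). After 24 h, uPAR is read by ELISA. Gain or loss of signal is fitted relative to DMSO.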

The target of assay [16] is human Thyroid Receptor alpha (THRa1), THRA (gene 7067) (UniProt P10827). The assay can be described thus: ATG_THRa1_TRANS: Attagene TRANS-FACTORIAL HepG2 Assay for human Thyroid Receptor alpha (THRa1) (AID 2283014; active = hit-call score of the fitted dose curve at least 0.9, where 1 is the maximum). The method, boiled down: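 First, HepG2 cells receive multiple GAL4-UAS reporter units and the chimeric receptor. They are then dosed for 24 h, after which RNA is reverse-transcribed, amplified, labelled, HpaI-cut and sized by capillary electrophoresis; gain relative to DMSO is scored.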
Chain of human Thyroid Receptor alpha (THRa1), THRA (gene 7067) (P10827 whole entry, looked up, the tested form may be a part): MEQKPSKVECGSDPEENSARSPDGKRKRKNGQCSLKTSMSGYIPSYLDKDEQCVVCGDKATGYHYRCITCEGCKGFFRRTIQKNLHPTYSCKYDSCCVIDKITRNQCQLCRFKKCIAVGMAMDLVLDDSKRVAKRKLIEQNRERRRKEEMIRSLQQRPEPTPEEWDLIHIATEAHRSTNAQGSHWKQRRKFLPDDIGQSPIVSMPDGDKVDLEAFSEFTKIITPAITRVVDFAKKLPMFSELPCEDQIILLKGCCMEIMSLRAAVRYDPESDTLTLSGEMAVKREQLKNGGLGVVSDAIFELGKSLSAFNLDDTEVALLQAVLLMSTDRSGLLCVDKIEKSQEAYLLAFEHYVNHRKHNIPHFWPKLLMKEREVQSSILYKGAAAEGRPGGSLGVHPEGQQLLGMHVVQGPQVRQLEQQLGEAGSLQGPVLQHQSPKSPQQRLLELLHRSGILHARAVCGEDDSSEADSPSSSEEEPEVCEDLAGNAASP

Read-out in assay [17]: Monocyte Chemoattractant Protein-1 (MCP1), CCL2 (gene 6347)
As to the kind of experiment: BSK_4H_MCP1: BioMAP Diversity Plus: 4H Assay for Monocyte Chemoattractant Protein-1 (MCP1) Biomarker Activity (AID 2283018). The following applies: primary human endothelial cells (HUVEC); actives raise or lower the signal. The procedure, abridged: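 ELISA read-out of MCP-1 from human vascular endothelial primary cells taken at 24 hours after compound exposure. Activity was fitted in both directions relative to DMSO, which served as negative control.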

Assay [18] is described as follows: BSK_3C_Vis: BioMAP Diversity Plus: 3C Assay for Morphology Visualization (AID 2283025).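 Also: fitted both ways so gain or loss versus DMSO counts.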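 As to AC50: light microscopy image of cell morphology used as background control.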 The following applies: primary human endothelial cells (HUVEC). The procedure, abridged:
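Chemicals were added to primary human umbilical vein endothelium, cells were incubated 24 h, and morphology was then visualized by light microscopy. Gain or loss of signal was fitted bidirectionally relative to DMSO.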

Read-out in assay [19]: Vascular endothelial growth factor receptor 2 (Homo sapiens) (UniProt P35968)
The assay can be described thus: BSK_4H_VEGFRII: BioMAP Diversity Plus: 4H Assay for Vascular endothelial growth factor receptor 2 (VEGFR2) Biomarker Activity (AID 2283031). The following applies: primary human endothelial cells (HUVEC); actives raise or lower the signal. The method, boiled down:
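VEGFRII levels on human vascular endothelial primary cells were determined by ELISA at 24 hours post-dosing, with gain- or loss-of-signal fitted against DMSO controls.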

Read-out in assay [20]: Interleukin-8 (IL8), CXCL8 (gene 3576)
The assay can be described thus: BSK_3C_IL8: BioMAP Diversity Plus: 3C Assay for Interleukin-8 (IL8) Biomarker Activity (AID 2283020). The following applies: primary human endothelial cells (HUVEC); actives raise or lower the signal. The procedure, abridged: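 ELISA read-out of IL-8 from human umbilical vein endothelium, measured 24 h after chemical dosing. Activity is expressed relative to DMSO negative control, with both increases and decreases fitted.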

Chain of human Retinoid X Receptor beta (RXRb), RXRB (gene 6257) (P28702 whole entry, looked up, the tested form may be a part): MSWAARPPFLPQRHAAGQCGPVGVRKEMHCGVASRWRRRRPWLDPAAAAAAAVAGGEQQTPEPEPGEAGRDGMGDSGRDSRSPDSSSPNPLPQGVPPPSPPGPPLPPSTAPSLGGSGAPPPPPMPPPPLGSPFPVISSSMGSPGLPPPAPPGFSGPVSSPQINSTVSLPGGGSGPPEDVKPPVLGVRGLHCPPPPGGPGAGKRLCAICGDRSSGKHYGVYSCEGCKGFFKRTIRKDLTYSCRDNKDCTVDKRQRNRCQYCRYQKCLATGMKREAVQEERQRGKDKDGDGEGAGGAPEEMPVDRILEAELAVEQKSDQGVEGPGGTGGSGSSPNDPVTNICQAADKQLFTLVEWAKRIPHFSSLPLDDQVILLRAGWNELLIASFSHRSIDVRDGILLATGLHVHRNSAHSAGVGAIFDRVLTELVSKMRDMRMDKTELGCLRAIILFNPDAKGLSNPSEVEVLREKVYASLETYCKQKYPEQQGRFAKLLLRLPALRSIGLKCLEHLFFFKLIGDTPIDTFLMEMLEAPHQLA
Chain of E-selectin (Homo sapiens) (P16581 whole entry, looked up): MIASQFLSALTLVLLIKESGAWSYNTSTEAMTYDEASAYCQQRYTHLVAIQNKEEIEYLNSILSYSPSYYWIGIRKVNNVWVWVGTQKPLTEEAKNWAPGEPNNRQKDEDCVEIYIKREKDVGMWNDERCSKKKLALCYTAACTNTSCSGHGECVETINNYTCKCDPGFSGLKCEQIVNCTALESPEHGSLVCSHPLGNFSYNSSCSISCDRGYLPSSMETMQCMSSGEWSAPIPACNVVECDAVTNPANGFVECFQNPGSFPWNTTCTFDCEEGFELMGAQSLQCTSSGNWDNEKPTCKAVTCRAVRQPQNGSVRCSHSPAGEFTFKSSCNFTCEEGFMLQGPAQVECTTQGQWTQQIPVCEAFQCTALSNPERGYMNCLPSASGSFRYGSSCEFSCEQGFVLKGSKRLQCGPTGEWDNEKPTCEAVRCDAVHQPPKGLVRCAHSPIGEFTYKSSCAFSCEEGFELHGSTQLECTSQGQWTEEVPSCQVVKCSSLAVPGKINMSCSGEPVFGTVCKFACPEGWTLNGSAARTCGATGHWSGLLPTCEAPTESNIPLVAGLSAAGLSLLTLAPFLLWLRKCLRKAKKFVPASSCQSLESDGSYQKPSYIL
Chain of Retinoic acid receptor RXR-alpha (Homo sapiens) (P19793 whole entry, looked up, the tested form may be a part): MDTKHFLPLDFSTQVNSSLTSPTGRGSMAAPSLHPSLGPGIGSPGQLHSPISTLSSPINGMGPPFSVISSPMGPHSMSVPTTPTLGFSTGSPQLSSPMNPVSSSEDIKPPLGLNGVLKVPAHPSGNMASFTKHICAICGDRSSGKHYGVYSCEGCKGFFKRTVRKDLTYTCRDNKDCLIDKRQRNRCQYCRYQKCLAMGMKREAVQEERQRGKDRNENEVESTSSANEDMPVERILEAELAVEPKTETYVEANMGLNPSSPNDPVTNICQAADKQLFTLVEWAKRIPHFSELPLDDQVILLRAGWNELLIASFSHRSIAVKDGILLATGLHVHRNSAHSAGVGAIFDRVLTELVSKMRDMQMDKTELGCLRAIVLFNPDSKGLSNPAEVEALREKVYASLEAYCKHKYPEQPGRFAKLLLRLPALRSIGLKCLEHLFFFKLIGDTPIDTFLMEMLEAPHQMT
Chain of human Vitamin D Receptor (VDR), VDR (gene 7421) (P11473 whole entry, looked up, the tested form may be a part): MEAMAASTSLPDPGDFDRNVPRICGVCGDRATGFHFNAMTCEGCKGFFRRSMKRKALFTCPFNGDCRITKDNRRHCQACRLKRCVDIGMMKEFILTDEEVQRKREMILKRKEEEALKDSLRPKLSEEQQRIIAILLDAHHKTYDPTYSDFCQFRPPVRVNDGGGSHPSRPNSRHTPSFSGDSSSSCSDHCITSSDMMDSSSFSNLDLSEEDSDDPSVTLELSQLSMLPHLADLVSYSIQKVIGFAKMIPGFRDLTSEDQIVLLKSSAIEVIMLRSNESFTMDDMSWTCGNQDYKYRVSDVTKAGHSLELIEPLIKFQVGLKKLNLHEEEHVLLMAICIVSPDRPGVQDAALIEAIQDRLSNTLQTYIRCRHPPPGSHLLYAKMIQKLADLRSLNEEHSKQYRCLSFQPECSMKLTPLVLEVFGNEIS

Turning to `CC(C)=CCCC(C)=CC=O`, the outcome in assay [1], in assay [2], in assay [3], in [4], in assay [5] and in assay [6] was inactive. Moreover, the outcome in assay [7], in assay [8], in [9], in assay [10], in assay [11] and in assay [12] was inactive. Moreover, the result in assay [13], in assay [14] and in assay [15] was inactive.

Regarding `CN(C)c1ccc(N=NS(=O)(=O)O)cc1`, the call in assay [1], in [2], in assay [16], in assay [3], in assay [4] and in assay [5] was inactive. Besides, the result in assay [17], in [6], in assay [7], in [8], in [9] and in [10] was inactive. The result in assay [18], in assay [11], in assay [12], in [13], in [14] and in [15] was inactive. Besides, the outcome in assay [19] was inactive.

`O=C(O)CCN(C1(C(=O)NO)CCCC1)S(=O)(=O)c1ccc(Oc2ccc(F)cc2)cc1`: the result in [1], in assay [2], in assay [16], in assay [3], in assay [4] and in assay [5] was inactive. Further, the result in [6], in assay [7], in assay [8], in assay [9], in assay [10] and in [18] was inactive. Also, the result in [11], in assay [12], in [13], in assay [14], in assay [15] and in [19] was inactive.

For the molecule `CCCN(C1CCN(C(=O)C2CCNCC2)CC1)[C@@H]1CCc2ccc(OC)cc2C1`, the result in assay [1], in [2], in [16], in assay [3], in assay [4] and in assay [5] was inactive. In addition, the outcome in assay [17], in assay [6], in [7], in [8], in assay [9] and in [10] was inactive. Besides, the outcome in assay [18], in [11], in [12], in assay [13], in assay [14] and in assay [15] was inactive.

With `O=C(NS(=O)(=O)/C=C/c1ccccc1)c1ccc(F)cc1Cl`, the result in [1], in assay [2], in [16], in [3], in [4] and in assay [6] was inactive. Moreover, the result in [7], in assay [9], in [10], in assay [18], in assay [11] and in [13] was inactive. Also, the result in [14] and in [15] was inactive.

As for `CCCCCCCCCCCCCCCO`, the molecule was called inactive in assay [1], in [4], in assay [7], in [8], in assay [10] and in [13]. Further, in [15], the result was inactive. For the same molecule, the concentration at half-maximal activity (AC50) (in general, the concentration at which the activity in the assay is half-maximal) in assay [2] is 27.5 µM (active); in [3], 26.9 µM (active); in assay [17] it was 29.1 µM (active); in [6] it was 31.4 µM (active); in assay [20] it was 31.2 µM (active); in assay [9] it was 36.8 µM (active). In addition, the AC50 is 31.3 µM (active) in assay [11], 36.1 µM (active) in assay [12] and 6.63 µM (active) in assay [14].

For the molecule `CC(C)c1cccc(C(C)C)c1N1C(=O)c2ccc(O)cc2C1=O`, the call in [1], in assay [2], in assay [5], in assay [7], in assay [8] and in assay [10] was inactive. In addition, the outcome in assay [13] and in [14] was inactive. Besides, the AC50 in [3] is 36.5 µM (active); in assay [4], 20 µM (active); in assay [17], 4.76 µM (active); in assay [6], 8.36 µM (active); in [20], 4.86 µM (active); in assay [9], 17.3 µM (active). The concentration at half-maximal activity (AC50) in assay [18] was 5.57 µM (active); in assay [11], 8.54 µM (active); in assay [15], 14.6 µM (active).
